For some of these results: Measured potencies and affinities stand elsewhere.
Tests used:
Parameters in all cases: scale not given: direction of the effect not stated beside the values
[1] = biological target: Protein translocase subunit SecA (Escherichia coli (strain K12)) (UniProt P10408); test: Assay to Identify E. coli SecA ATPase Inhibitors; type: functional; settings: 30 µM
[2] = biological target: T1, Ubiquitin-activating enzyme e1, putative (Leishmania donovani (strain BPK282A1)) (UniProt E9BSI1); test: Leishmania donovani Ubiquitin Activating Enzyme (LdE1); type: functional; settings: 30 µM
T1 sequence (whole entry): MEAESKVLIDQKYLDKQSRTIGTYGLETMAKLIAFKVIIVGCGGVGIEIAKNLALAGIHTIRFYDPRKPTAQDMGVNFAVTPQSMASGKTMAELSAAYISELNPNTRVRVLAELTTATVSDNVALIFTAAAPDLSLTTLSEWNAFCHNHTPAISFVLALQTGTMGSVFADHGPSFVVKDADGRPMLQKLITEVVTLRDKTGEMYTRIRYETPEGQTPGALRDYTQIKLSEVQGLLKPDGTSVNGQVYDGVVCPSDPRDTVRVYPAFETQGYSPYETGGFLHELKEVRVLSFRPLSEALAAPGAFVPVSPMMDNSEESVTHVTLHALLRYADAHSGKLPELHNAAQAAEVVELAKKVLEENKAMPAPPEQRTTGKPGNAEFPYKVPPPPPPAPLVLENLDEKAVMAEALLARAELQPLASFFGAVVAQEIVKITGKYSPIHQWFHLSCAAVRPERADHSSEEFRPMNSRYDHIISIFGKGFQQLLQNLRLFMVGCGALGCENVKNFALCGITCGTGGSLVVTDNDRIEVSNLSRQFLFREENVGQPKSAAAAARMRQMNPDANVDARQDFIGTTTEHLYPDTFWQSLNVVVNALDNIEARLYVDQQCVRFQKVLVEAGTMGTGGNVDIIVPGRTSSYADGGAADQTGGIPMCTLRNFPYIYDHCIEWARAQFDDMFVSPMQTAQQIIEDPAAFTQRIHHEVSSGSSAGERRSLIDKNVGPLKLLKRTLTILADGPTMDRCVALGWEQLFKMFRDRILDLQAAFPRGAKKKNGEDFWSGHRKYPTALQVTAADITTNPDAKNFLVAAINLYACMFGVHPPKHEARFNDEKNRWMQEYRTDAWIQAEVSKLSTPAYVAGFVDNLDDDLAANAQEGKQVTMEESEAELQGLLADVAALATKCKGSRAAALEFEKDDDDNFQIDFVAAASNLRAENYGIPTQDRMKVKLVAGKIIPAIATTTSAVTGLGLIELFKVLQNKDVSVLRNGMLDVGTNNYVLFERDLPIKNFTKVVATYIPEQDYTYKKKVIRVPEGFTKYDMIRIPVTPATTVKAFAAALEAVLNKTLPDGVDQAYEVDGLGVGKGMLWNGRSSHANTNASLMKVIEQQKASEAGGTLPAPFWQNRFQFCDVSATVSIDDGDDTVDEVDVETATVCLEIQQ

[3] = biological target: AMP-activated protein kinase, AMPK (Homo sapiens) (UniProt P54646+O43741+P54619+Q9UGJ0+Q9Y478+Q13131+Q9UGI9); test: AMP-dependent Kinase enzyme assay. An in vitro enzyme assay that detects ADP turnover that is directly proportional to AMPK activity. This uses naive AMPK that is activated during the assay with MK-8722; type: functional; settings: 30 µM
[4] = biological target: Sialic acid-binding Ig-like lectin 9 (Homo sapiens) (UniProt Q9Y336); test: Hs-Siglec9 ALPHAscreen SOP 20170721; settings: 10 µM
Trypanosoma cruzi = test: Trypanosoma cruzi phosphomannomutase and mannose-1-phosphate guanylyltransferase assay; type: functional; settings: 10 µM
[5] = biological target: T2, Arginase-2, mitochondrial (Homo sapiens) (UniProt P78540); test: in vitro enzyme assay to detect the production of urea directly proportional to the activity of Arginase II; type: functional; settings: 33.3 µM; note: in the data most compounds retested in dose-response had high values
T2 sequence (whole entry): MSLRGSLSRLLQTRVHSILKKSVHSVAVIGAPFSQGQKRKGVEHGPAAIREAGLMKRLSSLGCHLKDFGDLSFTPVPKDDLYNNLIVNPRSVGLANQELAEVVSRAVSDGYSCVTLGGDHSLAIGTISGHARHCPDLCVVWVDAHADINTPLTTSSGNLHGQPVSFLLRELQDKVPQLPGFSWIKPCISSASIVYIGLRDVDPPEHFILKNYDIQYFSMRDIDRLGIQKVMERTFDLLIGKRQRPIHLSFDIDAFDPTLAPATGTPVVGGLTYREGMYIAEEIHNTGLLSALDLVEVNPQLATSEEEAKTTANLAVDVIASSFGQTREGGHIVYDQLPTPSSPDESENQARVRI

[6] = biological target: T3, Proteasome subunit beta (Trypanosoma cruzi) (UniProt O96673); test: Trypanosoma cruzi proteasome chymotrypsin-like activity (TcProtChymo) assay.; note: in the data most compounds retested in dose-response had high values; type: functional; settings: 9.37 µM
T3 sequence (whole entry): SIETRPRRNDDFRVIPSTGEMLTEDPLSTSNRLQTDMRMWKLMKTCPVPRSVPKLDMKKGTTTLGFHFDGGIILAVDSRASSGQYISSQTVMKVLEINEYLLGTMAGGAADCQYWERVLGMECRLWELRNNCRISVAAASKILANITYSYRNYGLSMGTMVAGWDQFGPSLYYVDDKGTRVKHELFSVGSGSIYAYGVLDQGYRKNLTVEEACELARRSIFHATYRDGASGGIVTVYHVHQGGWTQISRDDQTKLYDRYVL

Homo sapiens = species on record: Homo sapiens; test: To identify inhibition of the IFN signalling (Jak-Stat) pathway via expression of an eGFP reporter gene under the control of an IFN-stimulated response element (ISRE) containing MxA promoter.; type: functional; settings: 30 µM
[7] = biological target: T4, Tyrosyl-tRNA synthetase, putative (Trypanosoma cruzi (strain CL Brener)) (UniProt Q4DSP6); test: Trypanosoma cruzi tyrosyl tRNA synthetase (TcYRS) _High Tyrosine SOP; type: functional; settings: 30 µM; note: in the data most compounds retested in dose-response had high values
T4 sequence (whole entry): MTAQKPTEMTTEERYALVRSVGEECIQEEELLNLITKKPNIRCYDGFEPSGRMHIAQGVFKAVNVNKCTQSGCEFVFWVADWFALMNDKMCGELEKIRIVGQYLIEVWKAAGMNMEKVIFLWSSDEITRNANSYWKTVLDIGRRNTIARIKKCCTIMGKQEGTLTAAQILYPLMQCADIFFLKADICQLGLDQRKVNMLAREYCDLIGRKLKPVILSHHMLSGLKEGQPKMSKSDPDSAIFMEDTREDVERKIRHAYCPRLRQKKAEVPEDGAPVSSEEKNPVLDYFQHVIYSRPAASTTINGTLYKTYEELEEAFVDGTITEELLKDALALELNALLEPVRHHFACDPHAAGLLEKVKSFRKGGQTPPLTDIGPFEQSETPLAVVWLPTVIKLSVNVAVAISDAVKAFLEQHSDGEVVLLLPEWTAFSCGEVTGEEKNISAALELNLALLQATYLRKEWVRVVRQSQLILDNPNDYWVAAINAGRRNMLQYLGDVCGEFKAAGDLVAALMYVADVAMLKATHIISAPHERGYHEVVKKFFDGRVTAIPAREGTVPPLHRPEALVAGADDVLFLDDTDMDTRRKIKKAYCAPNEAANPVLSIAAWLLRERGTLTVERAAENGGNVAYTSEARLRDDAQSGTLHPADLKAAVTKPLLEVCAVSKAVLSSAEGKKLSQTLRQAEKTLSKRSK

[8] = biological target: T4, Tyrosyl-tRNA synthetase, putative (Trypanosoma cruzi (strain CL Brener)); test: Trypanosoma cruzi tyrosyl tRNA synthetase (TcYRS) SOP; type: functional; settings: 30 µM
[9] = biological target: Chromo domain-containing protein 1 (Saccharomyces cerevisiae (strain ATCC 204508 / S288c) (Baker's yeast)) (UniProt P32657); test: ScCHD-1 Enzyme Inhibition Assay; type: functional; settings: 30 µM; note: in the data most compounds retested in dose-response had high values
Chromo domain-containing protein 1 (Saccharomyces cerevisiae (strain ATCC 204508 / S288c) (Baker's yeast)), sequence (P32657 whole entry, the tested form may be a part): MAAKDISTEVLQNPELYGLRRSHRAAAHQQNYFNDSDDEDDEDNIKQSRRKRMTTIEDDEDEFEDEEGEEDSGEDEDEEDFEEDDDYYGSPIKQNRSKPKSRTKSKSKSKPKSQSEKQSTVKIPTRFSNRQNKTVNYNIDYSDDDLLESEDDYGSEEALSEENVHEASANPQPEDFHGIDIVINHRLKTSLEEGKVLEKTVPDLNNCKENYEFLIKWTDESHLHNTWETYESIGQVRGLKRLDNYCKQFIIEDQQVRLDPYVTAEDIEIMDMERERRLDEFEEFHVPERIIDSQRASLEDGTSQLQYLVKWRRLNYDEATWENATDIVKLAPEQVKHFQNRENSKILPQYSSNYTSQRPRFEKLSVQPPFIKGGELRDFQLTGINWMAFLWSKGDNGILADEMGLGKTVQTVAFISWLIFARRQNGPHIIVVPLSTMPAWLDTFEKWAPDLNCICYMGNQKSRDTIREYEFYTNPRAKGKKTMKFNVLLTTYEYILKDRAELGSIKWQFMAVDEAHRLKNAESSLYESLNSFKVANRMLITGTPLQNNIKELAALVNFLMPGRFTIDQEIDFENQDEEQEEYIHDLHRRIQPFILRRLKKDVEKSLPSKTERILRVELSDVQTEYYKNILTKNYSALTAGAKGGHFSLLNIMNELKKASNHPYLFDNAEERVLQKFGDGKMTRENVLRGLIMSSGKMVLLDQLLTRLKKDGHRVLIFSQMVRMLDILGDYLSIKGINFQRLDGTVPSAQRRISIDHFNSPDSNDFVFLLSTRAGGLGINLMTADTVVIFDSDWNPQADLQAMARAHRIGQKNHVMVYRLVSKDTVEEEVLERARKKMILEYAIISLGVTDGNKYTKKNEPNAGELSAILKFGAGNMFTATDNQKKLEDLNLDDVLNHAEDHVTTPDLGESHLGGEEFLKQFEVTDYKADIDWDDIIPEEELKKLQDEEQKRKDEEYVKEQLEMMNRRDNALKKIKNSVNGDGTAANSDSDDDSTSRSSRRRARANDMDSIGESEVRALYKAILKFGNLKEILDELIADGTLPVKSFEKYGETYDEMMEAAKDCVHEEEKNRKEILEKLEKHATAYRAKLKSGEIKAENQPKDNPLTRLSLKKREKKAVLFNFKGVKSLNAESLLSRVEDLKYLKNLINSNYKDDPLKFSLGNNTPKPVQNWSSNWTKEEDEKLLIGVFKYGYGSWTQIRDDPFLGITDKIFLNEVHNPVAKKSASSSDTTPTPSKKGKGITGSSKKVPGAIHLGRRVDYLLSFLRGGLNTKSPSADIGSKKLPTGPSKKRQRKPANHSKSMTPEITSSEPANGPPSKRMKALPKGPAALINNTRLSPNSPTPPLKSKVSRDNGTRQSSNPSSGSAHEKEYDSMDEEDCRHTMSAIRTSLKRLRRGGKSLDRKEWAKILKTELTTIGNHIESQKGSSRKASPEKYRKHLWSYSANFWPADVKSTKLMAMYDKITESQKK

Sialic acid-binding Ig-like lectin 9 (Homo sapiens), sequence (Q9Y336 whole entry): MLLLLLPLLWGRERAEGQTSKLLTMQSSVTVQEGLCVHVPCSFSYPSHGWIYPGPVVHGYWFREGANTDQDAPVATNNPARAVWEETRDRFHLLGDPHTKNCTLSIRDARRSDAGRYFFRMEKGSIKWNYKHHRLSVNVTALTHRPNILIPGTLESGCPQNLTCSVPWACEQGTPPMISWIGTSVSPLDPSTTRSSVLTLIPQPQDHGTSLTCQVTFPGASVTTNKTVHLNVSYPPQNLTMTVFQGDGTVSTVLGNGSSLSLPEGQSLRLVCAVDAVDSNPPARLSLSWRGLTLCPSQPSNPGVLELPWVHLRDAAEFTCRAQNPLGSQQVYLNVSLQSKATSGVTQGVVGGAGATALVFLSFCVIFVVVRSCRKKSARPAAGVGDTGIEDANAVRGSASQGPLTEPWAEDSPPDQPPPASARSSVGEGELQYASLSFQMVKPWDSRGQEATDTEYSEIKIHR
Protein translocase subunit SecA (Escherichia coli (strain K12)), sequence (P10408 whole entry): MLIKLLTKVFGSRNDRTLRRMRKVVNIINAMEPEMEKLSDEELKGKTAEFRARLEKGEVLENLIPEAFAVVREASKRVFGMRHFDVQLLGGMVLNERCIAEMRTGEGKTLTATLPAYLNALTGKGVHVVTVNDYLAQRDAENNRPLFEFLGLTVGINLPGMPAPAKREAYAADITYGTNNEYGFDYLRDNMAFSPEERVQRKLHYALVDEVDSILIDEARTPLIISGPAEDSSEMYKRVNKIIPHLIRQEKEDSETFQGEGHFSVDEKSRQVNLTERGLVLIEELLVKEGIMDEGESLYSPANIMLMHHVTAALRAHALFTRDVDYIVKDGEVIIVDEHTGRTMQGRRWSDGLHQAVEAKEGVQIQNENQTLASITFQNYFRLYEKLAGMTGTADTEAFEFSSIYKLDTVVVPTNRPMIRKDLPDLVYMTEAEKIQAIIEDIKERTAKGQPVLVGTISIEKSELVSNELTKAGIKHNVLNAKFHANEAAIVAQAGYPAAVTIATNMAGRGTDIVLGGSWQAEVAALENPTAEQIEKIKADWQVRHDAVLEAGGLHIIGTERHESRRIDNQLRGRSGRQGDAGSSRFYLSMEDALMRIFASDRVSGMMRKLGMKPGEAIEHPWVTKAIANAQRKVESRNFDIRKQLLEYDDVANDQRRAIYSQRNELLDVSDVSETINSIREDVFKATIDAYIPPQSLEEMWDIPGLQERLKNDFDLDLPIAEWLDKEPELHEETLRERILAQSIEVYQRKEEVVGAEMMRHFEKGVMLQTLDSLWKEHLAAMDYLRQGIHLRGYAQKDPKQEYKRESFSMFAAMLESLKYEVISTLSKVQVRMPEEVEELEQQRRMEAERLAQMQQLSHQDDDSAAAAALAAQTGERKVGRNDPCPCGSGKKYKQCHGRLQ

## Cc1ccc(CC(=O)N(C)CC2(O)CCN(c3ccccn3)C2)s1 (stereo not given)
[1]
  Percent Effect: -3.85%
[2]
  Percent Effect: -1.35%
[3]
  Percent Effect: 12.4%
[4]
  Percent Effect: -1.42%
Trypanosoma cruzi
  Percent Effect: 0.198%
[5]
  Percent Effect: -2.09%
[6]
  Percent Effect: 0%
Homo sapiens
  Percent Effect: 1.85%
[7]
  Percent Effect: 4.3%
[8]
  Percent Effect: 6.49%
[9]
  Percent Effect: -1.65%

## O=C(NC1CCS(=O)(=O)C1)c1sccc1-c1ccc(F)cc1 (stereo not given)
[1]
  Percent Effect: -6.43%
[2]
  Percent Effect: 5.41%
[3]
  Percent Effect: 2.1%
[4]
  Percent Effect: -6.95%
Trypanosoma cruzi
  Percent Effect: -4.4%
[5]
  Percent Effect: -0.248%
[6]
  Percent Effect: 8.15%
Homo sapiens
  Percent Effect: -15.8%
[7]
  Percent Effect: 0%
[8]
  Percent Effect: 6.17%
[9]
  Percent Effect: 11.7%

## Cc1nn(C)c(Cl)c1C1CCCN1CC(=O)NCc1ccccn1 (stereo not given)
[1]
  Percent Effect: -0.227%
[2]
  Percent Effect: 1.27%
[3]
  Percent Effect: 8.81%
[4]
  Percent Effect: -1.21%
Trypanosoma cruzi
  Percent Effect: 0.513%
[5]
  Percent Effect: -0.215%
[6]
  Percent Effect: 12.2%
Homo sapiens
  Percent Effect: 22.5%
[7]
  Percent Effect: 4.17%
[8]
  Percent Effect: 10.1%
[9]
  Percent Effect: 3%

## OC1(Cn2ccc3ncccc32)CCN(Cc2ccccn2)CC1
[1]
  Percent Effect: -3.91%
[2]
  Percent Effect: 6.76%
[3]
  Percent Effect: 8.71%
[4]
  Percent Effect: -8.37%
Trypanosoma cruzi
  Percent Effect: -10.3%
[5]
  Percent Effect: -5.34%
[6]
  Percent Effect: 13.7%
Homo sapiens
  Percent Effect: 34.1%
[7]
  Percent Effect: -3.23%
[8]
  Percent Effect: -9.09%
[9]
  Percent Effect: -14.5%

## COCCN1C(=O)C[C@H]2[C@H]1CCN2Cc1ccc(OC)cc1
[1]
  Percent Effect: -2.83%
[2]
  Percent Effect: 5.33%
[3]
  Percent Effect: 11%
[4]
  Percent Effect: -2.04%
Trypanosoma cruzi
  Percent Effect: -9.45%
[5]
  Percent Effect: 7.69%
[6]
  Percent Effect: 13.5%
Homo sapiens
  Percent Effect: 17.5%
[7]
  Percent Effect: 3.19%
[8]
  Percent Effect: 6.41%
[9]
  Percent Effect: -5.69%
